# Test results: PubChem BioAssay (NCI)
# The panel holds about 83,000 compounds, 20% with a hit somewhere; the sample as a whole holds those more often.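 Values shown are percent growth following 48 h exposure of cells in 96-well plates to a single concentration of compound; below 10 was considered active.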 Values without a mark were called inactive. The source made the active and inactive calls.
# System: CAKI-1 renal
# Experiment: NCI-60 one-dose screen, 48 h (100 = growth as untreated, 0 = no growth, -100 = all killed)
# Settings: 10 µM unless noted
row,SMILES,growth
1,O=C(Nc1ccc(O)cc1)C(Cl)(Cl)Cl,89.9%
2,CCCOC(=O)N[C@H]1CCc2c(Br)c(OC)c(OC)c(OC)c2-c2ccc(SC)c(=O)cc21,11.2%
3,CCOC(=O)[C@@H](C)C[C@H](Cc1ccccc1)NC(=O)c1csc([C@@H](C[C@H](C(C)C)N(C)C(=O)[C@@H](NC(=O)[C@H]2CCCCN2C)C(C)(C)CC)OC(C)=O)n1,19.8%
4,CN1CC(CNC(=O)OCc2ccccc2)CC2c3cccc4c3c(cn4C)CC21 (configuration not stated),52.9%
5,COc1ccc(NC([Se])=NC23CC4CC(CC(C4)C2)C3)cc1,-31% (active)
6,ClCCN(CCCl)c1ccc(/C=N\N=C\c2ccc(N(CCCl)CCCl)cc2)cc1,7.35% (active)
7,C[C@@]12CC=C3c4nc(Nc5cccc(O)c5)sc4CC[C@]3(C)[C@H]1CC[C@]1(C)C(=O)CC[C@@H]21,37.1%
8,O=[N+]([O-])/C=C\c1ccc(Cl)c(Cl)c1,84.7%
9,CC(C)OC(=O)[C@H](C)NP(=O)(Oc1ccccc1)C1CCCN(O)C1=O (some centres not stated),104%
10,COC(=O)CCC1=C(C)c2cc3[n-]c(cc4nc(cc5[n-]c(cc1n2)c(CCC(=O)OC)c5C)C=C4C)cc3C.[Cd+2],63.3%
11,C=CCn1cc(C=C2C(=O)N(C)C(=O)N(C)C2=O)c2ccccc21,90.3%
12,COC(=O)[C@@H](C)C[C@H](Cc1ccccc1)NC(=O)c1nc([C@@H](C[C@H](C(C)C)N(C)C(=O)[C@@H](NC(=O)[C@H]2C[C@H](O)CCN2C)C(C)C)OC(C)=O)sc1C(C)C,23.8%
13,N#CC1C(C#N)C2CCC1C1C2N1c1ccccc1 (configuration not stated),98.9%
14,CC(C)(NC(=O)O[C@@H]1CN2CCC1CC2)c1csc(-c2ccc(F)cc2)n1,81.5%
15,CCC(C)(C)[C@H](NC(=O)[C@H]1CCCCN1C)C(=O)N(C)[C@H](C[C@@H](OC(C)=O)c1nc(C(=O)N[C@@H](Cc2ccccc2)C[C@H](C)C(=O)O)cs1)C(C)C,29%
16,C[C@]12CCc3sc(-c4ccccc4O)nc3C1=CC[C@@H]1[C@@H]2CC[C@]2(C)C(=O)CC[C@@H]12,83.5%
17,CCOC(=O)N1CC1,95.1%
18,N#CC1(C#N)C(c2ccc(N(CCCl)CCCl)cc2)OC23CCCCC2C1(C#N)C(=N)O3 (configuration not stated),55.8%
19,C=CCCCN=C=S,83.3%

row,SMILES,growth
1,Cc1cccc(N2CCN(C(C)C#N)CC2)c1 (configuration not stated),95%
2,O=C(Nc1ccc([N+](=O)[O-])cc1)C(Cl)(Cl)Cl,83.3%
3,COP(=S)(N1CC1)N1CC1,93.6%
4,O=C(N/N=C\c1ccc(N(CCCl)CCCl)cc1)c1cccc([N+](=O)[O-])c1,89.3%
5,CC(=O)OC[C@]1(C)C=C2C(=O)[C@](C)(O)C3(CC3)C(C)=C2[C@H]1O,1.8% (active)
6,CS(=O)(=O)CCN1CC2CCCC(C2)C1,97.1%
7,CCOC(=O)[C@@H](C)C[C@H](Cc1ccccc1)NC(=O)c1csc([C@@H](C[C@H](C(C)C)N(C)C(=O)[C@@H](NC(=O)[C@H]2C[C@H](O)CCN2C)C(C)C)OC(C)=O)n1,30.9%
8,CNCc1cccnc1,92%
9,Cn1cc(C=O)c2nccnc21,91.4%
10,Cc1cc(N(CCCl)CCCl)ccc1C=Nc1ccccc1-c1ccccc1,27.6%
11,CNC(=O)Oc1ccc2c(c1)OCO2,100%
12,COc1ccc(N(CC(=O)NCCC[Te]c2ccccc2)C(=O)CCSC2=C(C)C(=O)c3ccccc3C2=O)cc1,-25.5% (active)
13,Cn1cccc1C1CC(=O)N(CCC[Se]C#N)C1=O (configuration not stated),-80.1% (active)
14,CC1(C)[C@H](O)[C@H](F)C[C@@]2(C)Oc3ccc(C(=O)Nc4ccc5c(c4)NC(=O)C54CCN(CCCCC#N)CC4)cc3C[C@H]12,56.5%
15,CCOC(=O)[C@@H](C)C[C@H](Cc1ccccc1)NC(=O)c1nc([C@@H](C[C@H](C(C)C)N(C)C(=O)[C@@H](NC(=O)[C@H]2CCCCN2C)C(C)C)OC(C)=O)sc1CCOCc1ccccc1,-23.5% (active)
16,C[C@]12CCc3sc(-c4cccc(F)c4)nc3C1=CC[C@@H]1[C@@H]2CC[C@]2(C)C(=O)CC[C@@H]12,36.9%
17,COC(=O)[C@H](C[C@H](Cc1ccccc1)NC(=O)c1csc([C@@H](C[C@H](C(C)C)N(C)C(=O)[C@@H](NC(=O)[C@H]2CCCCN2C)C(C)C)OC(C)=O)n1)NC(=O)OCc1ccccc1,34.9% [8.5 µM]
18,C[C@]12CC[C@H]3[C@@H](C[C@@H]4SC(Nc5ccccc5)=N[C@@]45CC(O)CC[C@]35C)[C@@H]1CCC2O (some centres not stated),49%
